Measured values reported in PubChem BioAssay (NCI).
The panel holds about 79,000 compounds, 15% with a hit somewhere; the sample as a whole holds those more often. Unmarked numbers belong to inactive results. The source made the active and inactive calls. Cut-off read from the data, not from the text of the source: active = growth inhibition above about 70%; inactive = the rest.

Test: NCI Yeast Anticancer Drug Screen. Data for the sgs1 mgt1 strain (AID 161);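 note: 0% = growth of cultures given vehicle only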
Conditions: S. cerevisiae sgs1 mgt1 strain, at 50.0 µM, active compounds read high
Procedure, shortened: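 Genetically altered yeast, compound exposure, growth inhibition relative to vehicle.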
Work on CCNc1ncnc2[nH]ncc12 yielded a growth inhibition of -5.6%.
Molecule CC(=O)[C@@]1(O)CC[C@H]2[C@@H]3CC[C@@H]4CC(=O)CC[C@]4(C)[C@H]3[C@@H](O)C[C@@]21C has a growth inhibition of -3%.
In the case of Cc1onc(-c2ccccc2Cl)c1C(=O)Cl, the growth inhibition is reported as -13.2%.
C1=NCCc2ccccc21 showed a growth inhibition of -8.25%.
For CC(=O)Oc1c(Cl)cccc1-c1ccccc1, the growth inhibition was 28.1%.
CC(C)N1CC(=O)N2CSCC2C1=O (centres undefined) showed a growth inhibition of 9.8%.
S=C=Nc1ccc2ccccc2c1 showed a growth inhibition of -5.9%.
Work on BrCc1cccc(C[P+](c2ccccc2)(c2ccccc2)c2ccccc2)c1 yielded a growth inhibition of 36.2%.
O=C(Nc1c(Cl)cc(Cl)cc1Cl)ON=C1CCCCC1 gave a growth inhibition of 11.1%.
Cc1onc(-c2c(F)cccc2Cl)c1-c1ncc(-c2ccc(Br)cc2)o1 showed a growth inhibition of -9.75%.
For CC1CC(C)S(=O)(=O)C1 (centres undefined), the growth inhibition was -39%.
In the case of Oc1ccc(CCC2CCNc3ccccc32)cc1 (centres undefined), the growth inhibition is reported as -14.2%.
Cc1cccc(C)c1NC(=S)/N=C\c1c(O)[nH]c(=O)[nH]c1=O gave a growth inhibition of -32.3%.
For CC1(C)CC(=O)C=C(N)C1, the growth inhibition was 1.05%.
Cc1cc(C)cc(OCC(=O)O)c1 gave a growth inhibition of -10.6%.
For S=CN1CCCCC1, the growth inhibition was -7.8%.
In the case of CCC(C)C1CCC(O)CC1 (centres undefined), the growth inhibition is reported as 9.15%.
In the case of CN(C)Cc1ccccn1, the growth inhibition is reported as -4.25%.
Molecule COc1cc(C(=O)O)c(O)c(C(C)(C)C)c1 has a growth inhibition of 17.9%.
In the case of CC(=O)NC(CCc1ccc(Cl)c(Cl)c1)c1cccc(O)c(=O)c1 (centres undefined), the growth inhibition is reported as 86% (active).
For COC1OC(CO)C(OC)C(O)C1O (centres undefined), the growth inhibition was 0.2%.
Molecule CC1=CC(=Nc2ccc(N(C)C)cc2)C=C(C)C1=O has a growth inhibition of -5.1%.
O=Cc1ccc(Cl)c(Cl)c1 gave a growth inhibition of -18.8%.
Work on C=CC(=O)OC1CCC(C(C)(C)CC)CC1 (centres undefined) yielded a growth inhibition of -12.9%.
In the case of ClCC(Cl)[C@@H]1CC2C=CC1C2 (some centres undefined), the growth inhibition is reported as 10.3%.
Work on CC(=O)c1ccc(C)cc1 yielded a growth inhibition of -28.8%.
For Cc1nc(O)cc(=O)[nH]1, the growth inhibition was -14.2%.
C/C(Cc1ccccc1)=N\O showed a growth inhibition of -20.6%.
With Nc1ncc([N+](=O)[O-])cn1 the growth inhibition was -29%.
In the case of Cn1c(=O)c2nc3c(=O)n(C)c(=O)n(C)c3nc2n(C)c1=O, the growth inhibition is reported as -17.2%.
In the case of ON1CCCC1, the growth inhibition is reported as -8.9%.
With CCOc1ccc2c(c1)c(C)cc(C)[n+]2CC the growth inhibition was -13.2%.
O=[N+]([O-])c1ccc2[nH]c(=S)n(/C=C(/c3ccc(Cl)cc3Cl)S(=O)(=O)Cc3ccc(Cl)cc3Cl)c2c1 showed a growth inhibition of 16.1%.
For CN1C(=O)NC(c2ccc(Cl)cc2)(c2ccc(Cl)cc2)C1=O, the growth inhibition was -23%.
Molecule CCOc1ccc(C(=O)O)cc1 has a growth inhibition of -1.65%.
O=C1NC(=O)C(c2ccccc2)O1 (centres undefined) showed a growth inhibition of 1.15%.
With O=c1[nH]c(=O)c2cc(Cl)cc(Cl)c2[nH]1 the growth inhibition was -1.4%.
For CC1(C)OC2C(CO)OC(n3ccc(=O)[nH]c3=O)C2O1 (centres undefined), the growth inhibition was -12.3%.

Test: NCI Yeast Anticancer Drug Screen. Data for the cln2 rad14 strain (AID 165);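 note: 0% = growth equal to vehicle treated cultures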
Conditions: S. cerevisiae cln2 rad14 strain, at 50.0 µM, active compounds read high
Procedure, shortened: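 Test compounds were added to cln2 rad14 yeast cultures; inhibition of growth was then determined by comparison with vehicle treatment.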
C1=NCCc2ccccc21 showed a growth inhibition of -19.9%.
S=CN1CCCCC1 gave a growth inhibition of -2.4%.
Molecule O=Cc1ccc(Cl)c(Cl)c1 has a growth inhibition of -16.9%.
With C/C(Cc1ccccc1)=N\O the growth inhibition was 19.8%.
With Nc1ncc([N+](=O)[O-])cn1 the growth inhibition was -13.8%.
With ON1CCCC1 the growth inhibition was -6.6%.
CCOc1ccc2c(c1)c(C)cc(C)[n+]2CC gave a growth inhibition of -7.9%.

Test: NCI Yeast Anticancer Drug Screen. Data for the bub3 strain (AID 167)
Conditions: S. cerevisiae bub3 mutant strain, at 50.0 µM, active compounds read high
Procedure, shortened: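 Readout: yeast growth inhibition, expressed relative to vehicle-only wells. The test organism is a mutant strain from a panel with lesions in DNA repair or checkpoint genes.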
In the case of CCNc1ncnc2[nH]ncc12, the growth inhibition is reported as 3.9%.
With Cc1onc(-c2ccccc2Cl)c1C(=O)Cl the growth inhibition was -31.1%.
CC(=O)Oc1c(Cl)cccc1-c1ccccc1 showed a growth inhibition of 7.5%.
For CC(C)N1CC(=O)N2CSCC2C1=O (centres undefined), the growth inhibition was 13.1%.
With S=C=Nc1ccc2ccccc2c1 the growth inhibition was 2.35%.
O=C(Nc1c(Cl)cc(Cl)cc1Cl)ON=C1CCCCC1 showed a growth inhibition of 15.5%.
Molecule Cc1onc(-c2c(F)cccc2Cl)c1-c1ncc(-c2ccc(Br)cc2)o1 has a growth inhibition of -15.5%.
Molecule CC1CC(C)S(=O)(=O)C1 (centres undefined) has a growth inhibition of -39.8%.
With Oc1ccc(CCC2CCNc3ccccc32)cc1 (centres undefined) the growth inhibition was -3.95%.
Cc1cccc(C)c1NC(=S)/N=C\c1c(O)[nH]c(=O)[nH]c1=O gave a growth inhibition of -46.1%.
Molecule CC1(C)CC(=O)C=C(N)C1 has a growth inhibition of -4.7%.
For Cc1cc(C)cc(OCC(=O)O)c1, the growth inhibition was -4.45%.
CCC(C)C1CCC(O)CC1 (centres undefined) gave a growth inhibition of 24.2%.
For CN(C)Cc1ccccn1, the growth inhibition was -13.4%.
COc1cc(C(=O)O)c(O)c(C(C)(C)C)c1 gave a growth inhibition of 5.4%.
In the case of CC(=O)NC(CCc1ccc(Cl)c(Cl)c1)c1cccc(O)c(=O)c1 (centres undefined), the growth inhibition is reported as 82.5% (active).
In the case of COC1OC(CO)C(OC)C(O)C1O (centres undefined), the growth inhibition is reported as -0.65%.
Molecule CC1=CC(=Nc2ccc(N(C)C)cc2)C=C(C)C1=O has a growth inhibition of 20.2%.
For C=CC(=O)OC1CCC(C(C)(C)CC)CC1 (centres undefined), the growth inhibition was -8.15%.
Molecule ClCC(Cl)[C@@H]1CC2C=CC1C2 (some centres undefined) has a growth inhibition of 11.2%.
With CC(=O)c1ccc(C)cc1 the growth inhibition was -36%.
In the case of Cc1nc(O)cc(=O)[nH]1, the growth inhibition is reported as -15.3%.
With Cn1c(=O)c2nc3c(=O)n(C)c(=O)n(C)c3nc2n(C)c1=O the growth inhibition was -13.7%.
In the case of O=[N+]([O-])c1ccc2[nH]c(=S)n(/C=C(/c3ccc(Cl)cc3Cl)S(=O)(=O)Cc3ccc(Cl)cc3Cl)c2c1, the growth inhibition is reported as -3%.
CN1C(=O)NC(c2ccc(Cl)cc2)(c2ccc(Cl)cc2)C1=O showed a growth inhibition of -8%.
Molecule CCOc1ccc(C(=O)O)cc1 has a growth inhibition of 8.2%.
Molecule O=C1NC(=O)C(c2ccccc2)O1 (centres undefined) has a growth inhibition of 18.8%.
Molecule O=c1[nH]c(=O)c2cc(Cl)cc(Cl)c2[nH]1 has a growth inhibition of 9.25%.
With CC1(C)OC2C(CO)OC(n3ccc(=O)[nH]c3=O)C2O1 (centres undefined) the growth inhibition was 10.5%.
